From PubChem
An excerpt weighted towards active compounds, which were near 21% of everything screened.
Sm TGR inh – blocks Schistosoma mansoni thioredoxin glutathione reductase | purified TGR, DTNB reduction, TNB absorbance 405 nm | Potency, µM (titrated, usually from 114 µM), most hits filed as inhibitors | Q962Y6 | AID 485364 | actives 3% (n = 360,000); note: nearly all actives have a fitted effect of over 60% in size
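First, TGR (20 nM dispensed) and NADPH were mixed with compound. Second, a 15 min room-temperature incubation followed. Third, further NADPH and then DTNB were added to start the reaction. Finally, TNB absorbance was monitored kinetically.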
CHX counter – affects cycloheximide protein synthesis inhibition readout, counter-screen; max response, %; actives 12% (n = 300,000); cell reporter, cycloheximide protein synthesis inhibition counterscreen; in the data active = max response mostly above about 13%, no sharp cut-off; inactive = mostly below about 14%; note: read at 38.3 µM for the half of the compounds with a filed dose
Pf growth 96h – P. falciparum growth inhibition at 96 hour, primary screen for plastid delayed-death inhibitors. actives 6.9% (n = 320,000). Potency, µM (doses to about 28.7 µM), most hits filed as inhibitors. P. falciparum luciferase reporter growth, 96 h
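P. falciparum expressing integrated firefly luciferase grown in erythrocytes (2% hematocrit, 0.05% parasitemia final) with compounds for 96 hours at 37 C, 5% CO2. Growth inhibition read as loss of luminescence after adding luciferase detection reagent.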
NS1 function inh – blocks influenza NS1 protein function; Potency, µM (doses to about 46.1 µM); actives 0.4% (n = 270,000); AID 2326; calls by dose curve; note: actives are rising curves; nearly all actives have a fitted effect of over 50% in size
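Recovery from NS1-induced slow growth read by OD600 in budding yeast switched to galactose assay medium (pH 6.0, -URA) at 1:100 dilution. Compound 23 nl per well; the matching strain lacking NS1 serves as control.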
Pf growth 48h – P. falciparum growth inhibition at 48 hours (one generation); P. falciparum luciferase growth in erythrocytes, 48 h; Potency, µM (titrated, usually from 28.7 µM), usual class: inhibitors; actives 5.9% (n = 310,000); AID 504832
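Here the parasites carry a stable luciferase gene and grow inside erythrocytes in Albumax-based RPMI medium with compound for one erythrocytic cycle. Activity is scored as loss of luminescent signal.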
Shiga inhibitor – inhibitors of Shiga toxin in Vero cells; Vero cells, Shiga toxin protein synthesis inhibition reporter; inhibition, % at 38.7 µM; actives 9.2% (n = 290,000); in the data active = inhibition mostly above about 28%, no sharp cut-off; inactive = mostly below about 43%
Hits are given with their value; i = inactive; ? = inconclusive; nt = no result shown; [ ] = another dose, or the depositor's remark. Unless noted, calls come from the whole dose curve; as a rule, active = well fitted curve in the direction sought with a large enough effect; inconclusive = small, poorly fitted or top-dose-only effect, or another doubt; inactive = no such curve, though single readings can be large; an effect the other way counts as inactive or inconclusive.

SMILES	Sm TGR inh	CHX counter	Pf growth 96h	NS1 function inh	Pf growth 48h	Shiga inhibitor
O=C(Cn1ncc2c3ccccc3n(Cc3ccccc3F)c2c1=O)N1CCCCCC1	i	nt	nt	nt	nt	nt
Cc1c(C(=O)N2CCOCC2)oc2c1C(=O)CC(C)(C)C2	i	i	12µM	i	i	i
Cc1ccc(C2C=C(c3ccccc3)Nc3nc(N4C(=O)CCC4=O)nn32)cc1 (centres undefined)	22.4µM	i	i	i	i	i
O=C(O)C1C2C=CC(O2)C1C(=O)Nc1ccccc1C(F)(F)F (centres undefined)	8.91µM	i	i	i	nt	i
Oc1ccccc1C1CC(c2cccs2)=NC(c2ccc(Cl)cc2)N1 (centres undefined)	?	37.3	i	i	?	49.6
CC(C)Cn1cc(NC(=O)NCc2ccc(Cl)cc2)c2ccccc2c1=O	i	nt	nt	nt	nt	nt
CC(=O)c1ccc(NC(=O)c2cc(CC(C)C)nc3ccccc23)cc1	i	48	?	i	?	82
CCOC(=O)c1cnn(Cc2ccccc2)c1N	i	i	i	i	i	i
COc1cccc(C(=O)N2c3ccccc3Sc3ccccc32)c1	i	i	i	i	10.4µM	i
Cc1cc(OCc2cc(C(=O)N(C)CCOc3ccccc3)no2)cc(C)c1Cl	i	i	i	i	i	i
COc1ccc(OCc2cc(C(=O)NCCN3CCCC(O)C3)no2)c(Cl)c1 (centres undefined)	?	i	?	i	i	i
COc1ccc(S(=O)(=O)N2CCOCC2)cc1NC(=O)c1cccc2c(=O)c(C)c(-c3ccccc3)oc12	i	i	2.08µM	i	5.22µM	i
COc1ccc(S(=O)(=O)N2CCN(C(=O)COc3ccccc3)CC2)cc1	i	i	7.4µM	i	i	i
CC(=O)c1cn(CC(=O)NCc2ccco2)c2ccccc12	i	i	?	i	i	130
Cc1cc(C)c(/C([O-])=C(/C(=S)Nc2ccc(SC(F)F)cc2)[n+]2ccccc2)cc1C	i	i	?	nt	11.7µM	i
Cc1ccc(S(=O)(=O)N(C)C)cc1NC(=O)C(C)N(C)CCOc1ccc(Cl)cc1 (centres undefined)	i	i	?	i	?	i
COc1ccc(CNC[C@@H](CCCCN(C)Cc2ccc(OC)cc2)N2C[C@H](c3ccccc3)N(CCc3ccc(Cl)c(Cl)c3)C(=O)C2=O)cc1	i	i	2.3µM	i	1.7µM	i
CCCCCn1c(NCc2ccco2)nc2ccccc21	i	i	i	i	nt	i
Cc1cc(OCCSc2nnc(-c3cccs3)n2C)ccc1Cl	i	i	i	i	?	i
O=C(N/N=C/c1ccc(Cl)c([N+](=O)[O-])c1)c1cnccn1	i	i	i	i	i	i
CC(=O)OCC(=O)[C@@]1(O)[C@H](C)C[C@H]2[C@@H]3CCC4=CC(=O)C=C[C@]4(C)[C@@]3(F)[C@@H](O)C[C@@]21C	i	i	i	i	i	i
CC(C)/C=N/Nc1nc(-c2ccc(Br)cc2)cs1	i	31	i	i	i	54
COc1ccc(C2Nc3ccccc3C(=O)N2c2ccc(F)cc2)cc1CSc1ccccn1 (centres undefined)	i	14.9	i	i	i	i
COc1ccc2[nH]c(=O)c(CNc3ccccc3)cc2c1	?	43	?	i	i	73
CCOCCCn1c(=N)c(C(=O)NC(C)c2ccccc2)cc2c(=O)n3cccc(C)c3nc21 (centres undefined)	i	nt	nt	nt	nt	nt
SMILES	Sm TGR inh	CHX counter	Pf growth 96h	NS1 function inh	Pf growth 48h	Shiga inhibitor
O=C(Nc1ccccc1-c1ccccc1)c1ccc(Br)o1	i	i	nt	i	nt	i
CCn1cc([N+](=O)[O-])c(C(=O)N2N=C(c3ccc4ccccc4c3)CC2c2ccccc2O)n1 (centres undefined)	i	34	?	?	8.3µM	27
COc1ccccc1C(=O)n1nc(-c2ccco2)nc1SC	14µM	i	i	nt	i	i
COC(=O)C1CCN(c2nc3ccccc3nc2C(C#N)C(=O)NCCc2ccccc2)CC1 (centres undefined)	i	i	15µM	i	i	i
CCOC(=O)NC(=O)CSc1nc(C)cc(C(F)(F)F)c1C#N	i	31	i	i	i	84
Cn1c(SCC(=O)N/N=C/C=C\c2ccco2)nc2ccccc21	22µM	i	?	i	?	i
CCCCOC(=O)c1ccc(OC(=O)c2sc3ncn(Cc4cccc(F)c4)c(=O)c3c2C)cc1	i	nt	nt	nt	nt	nt
CN(CC(=O)NC1CCCCC1)S(=O)(=O)c1ccc2c(c1)c(=O)n(C)c(=O)n2C	i	i	i	i	i	i
COc1ccc(NC(=O)C(NS(=O)(=O)c2ccc3c(c2)CCCC(=O)N3)C(C)C)c(OC)c1 (centres undefined)	i	nt	nt	nt	nt	nt
CC(Oc1ccccc1)C(=O)N=C1SC2CS(=O)(=O)CC2N1c1ccc(F)cc1 (centres undefined)	i	i	i	i	i	i
CCC(C)C(NC(=O)c1ccccc1NC(=O)c1ccco1)C(=O)NNC(=O)c1ccncc1 (centres undefined)	i	i	?	i	10.4µM	i
CC1=C(C(=O)OC2CCCC2)C(c2ccc(Cl)cc2)CC(=O)N1 (centres undefined)	i	nt	nt	nt	nt	nt
O=S(=O)(N1CCOCC1)n1cnc2ccccc21	i	i	i	i	nt	i
CCn1nc(C)c(CNC(=O)Nc2ccc3c(c2)OCO3)c1C	i	45	?	nt	i	i
CN(Cc1cnn(C)c1)C(=O)c1cc(COc2c(F)cccc2F)on1	i	19	i	i	i	i
Cc1cc(NC(=O)c2ccccc2)c(Cl)cc1N	i	i	i	i	i	i
COc1ccc2c(c1)c(=O)cc(-c1ccccc1)n2C	i	21.9	i	i	i	49.4
Cc1ccc2nc(NC(=O)C3CCCN(S(=O)(=O)c4cccc5nonc45)C3)sc2c1 (centres undefined)	i	i	?	i	i	i
Cc1ccc(C(=O)Nc2ccc3c(c2)CCC3)cc1	nt	i	?	i	i	i
O=C1C=C(c2cccc(O)c2)C[C@@H](c2ccc(F)cc2)C1	i	nt	?	nt	?	nt
CS(=O)(=O)c1ccc(C(=O)Nc2cccc(-c3nc4ccccc4[nH]3)c2)cc1	i	i	?	i	?	i
O=C(N/N=C/c1ccc(Br)s1)c1ccc([N+](=O)[O-])cc1	i	i	i	nt	2.1µM	i
CSc1ccc(CSCC(=O)N2CCN(S(=O)(=O)c3ccc(C)cc3C)CC2)cc1	i	nt	i	nt	12µM	nt
Cc1ccc2c(Cl)cc(Cl)c(OCC(=O)NC(=O)NCc3ccco3)c2n1	i	i	?	i	2.33µM	i
CCNC(=S)NNC(=O)c1cc(-c2cc(C)ccc2C)nc2ccccc12	i	i	5.2µM	i	?	i
SMILES	Sm TGR inh	CHX counter	Pf growth 96h	NS1 function inh	Pf growth 48h	Shiga inhibitor
Brc1ccccc1/C=N/N1CCCCC1	i	i	i	i	i	i
CCOC(=O)c1ccc(N2C(=O)C(CC(=O)NC)N(CCc3ccc(OC)c(OC)c3)C2=S)cc1 (centres undefined)	?	i	i	i	13.1µM	i
Oc1ccc([C@H](O)C2CCCCN2)cc1O (some centres undefined)	nt	nt	nt	i	nt	nt
O=C(CC(Sc1ccc(Br)cc1)C(=O)O)c1ccc(F)cc1 (centres undefined)	0.63µM	i	?	i	nt	i
Cc1oc(-c2ccccc2Cl)nc1CSc1nc2c(c(=O)[nH]1)CCC2	i	i	?	i	i	i
COc1ccc2c(c1)c(CC(=O)Nc1c(C)cccc1C)c(C)n2C(=O)c1ccc(Cl)cc1	i	nt	nt	nt	nt	nt
CCOc1ccc(NC(=O)CC2C(=O)N(c3ccccc3)C(=O)N2C2CCCC2)cc1 (centres undefined)	50µM	nt	nt	nt	nt	nt
O=[N+]([O-])c1cc(/C=N/N/C(=N/c2ccccn2)c2ccccn2)ccc1O	?	34.2	?	nt	i	123.1
